Screening data as filed in PubChem.
MEKK2 WT-MEK5: raises or lowers MEK5 binding to wildtype human MEKK2 PB1 domain; binding response (% of control), % at 10 µM; actives 1.1% (n = 290,000); bead flow cytometry, Alexa488-MEK5 binding to MEKK2 WT; actives lie on both sides; Q9Y2U5; in the data active means binding response below about 67% or above about 130%
MEKK3 PB1 HTS: modulators (inhibitors or enhancers) of MEK5 binding to human MEKK3 PB1 domain; AID 1529; Q99759; bead-based flow cytometry, Alexa488-MEK5 binding to MEKK3; actives lie on both sides; 0 = blocked by unlabeled MEK5, 100 = vehicle; actives 1.4% (n = 290,000); binding response (% of control), % at 10 µM;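 active means binding response more than 3 SD above or below the average of its plate-row segment, actives on both sides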;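 further: Alexa488 bead fluorescence after subtracting the streptavidin-only scavenger bead signal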
FID counter: fluorescent intercalator displacement, NS3 helicase counter-screen | DNA fluorescent intercalator displacement, fluorescence | inhibition, % at 7.9 µM | actives 0.17% (n = 290,000) | AID 1845; in the data active means inhibition above about 37%;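 further: 0% = vehicle and 100% = reference compound; higher means more ethidium bromide displaced from hairpin DNA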
MEKK2 mut-MEK5: signal of MEK5 binding to mutant human MEKK2 PB1 domain; bead flow cytometry, Alexa488-MEK5 binding to MEKK2 mutant; percent response, % at 10 µM; actives 0.35% (n = 290,000); AID 1530; in the data active means percent response above about 24%, passing the limit was not always enough
dFosB act-1: activators of mouse delta FosB homodimer. P13346. purified delta FosB, TAMRA-CDK5 oligo fluorescence polarization; percent of positive-control signal above neutral wells. activation, % at 25 µM. actives 0.99% (n = 340,000). AID 493131;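 active means mean activation above about 17%, with every replicate also reaching it, limit read from the data, passing the limit was not always enough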
Target sequence (P13346 whole entry, looked up): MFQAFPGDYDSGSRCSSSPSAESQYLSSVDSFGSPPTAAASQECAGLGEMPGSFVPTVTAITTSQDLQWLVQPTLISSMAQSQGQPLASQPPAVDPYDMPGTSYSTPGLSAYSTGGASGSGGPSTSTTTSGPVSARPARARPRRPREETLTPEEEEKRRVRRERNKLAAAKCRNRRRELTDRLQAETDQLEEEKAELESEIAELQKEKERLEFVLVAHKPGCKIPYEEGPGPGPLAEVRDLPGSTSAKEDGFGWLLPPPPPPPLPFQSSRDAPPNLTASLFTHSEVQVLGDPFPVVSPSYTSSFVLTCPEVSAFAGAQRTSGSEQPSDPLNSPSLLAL
dFosB act-2: enhances mouse delta FosB homodimer binding to DNA. 2,400 tested, under 10 active. purified delta FosB, TAMRA-CDK5 oligo fluorescence polarization; normalised: neutral wells 0, positive control 100. shares compounds with dFosB act-1. activation, % at 24.9 µM;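 active means highest replicate activation at or above 34% and every replicate reaching that threshold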;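 further: higher polarization means more probe DNA bound by delta FosB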
Active calls of the source: *. Shown are actives, neighbours in structure and some others; about 2.9% of the full set was active somewhere.

Results for Cc1cccc(N2C(S)=C(C#N)C(=O)NC2c2ccco2)c1 (configuration not stated) ?
MEKK2 WT-MEK5: 81; MEKK3 PB1 HTS: 101; FID counter: -6; MEKK2 mut-MEK5: -12; dFosB act-1: -7

Results for COCCn1c(CN2CCN(C(c3ccccc3)c3ccccc3)CC2)nc2c1c(=O)n(C)c(=O)n2C ?
MEKK2 WT-MEK5: 101; MEKK3 PB1 HTS: 101; FID counter: -12; MEKK2 mut-MEK5: 2; dFosB act-1: -4

Results for CN([C@@H](Cc1ccc(OS(=O)(=O)c2cccc3cnccc23)cc1)C(=O)N1CCN(c2ccccc2)CC1)S(=O)(=O)c1cccc2cnccc12 ?
MEKK2 WT-MEK5: 105; MEKK3 PB1 HTS: 106; FID counter: -28; MEKK2 mut-MEK5: -1; dFosB act-1: 21*; dFosB act-2: 2

What do the screens show for `Cc1c(Cl)cccc1NC(=O)COC(=O)c1ccc(CN2CCCC2=O)cc1`?
dFosB act-1: 4

Results for CCC1SC2=NC(C)=C(C(=O)OCC(C)C)C(/C=C/c3ccccc3OC)N2C1=O (configuration not stated) ?
MEKK2 WT-MEK5: 94; MEKK3 PB1 HTS: 103; FID counter: -10; MEKK2 mut-MEK5: 2; dFosB act-1: -11

How did C#CCOCCOCCOCCNc1nc(N2CCN(C(=O)[C@H](CCCN=C(N)N)n3cc(C(N)[C@@H](C)CC)nn3)CC2)nc(N2CCN(C(=O)[C@H](CCCCN)n3cc([C@@H](N)[C@H](C)CC)nn3)CC2)n1 (some centres not stated) do in these assays?
dFosB act-1: 36*; dFosB act-2: 0

How did O=C(Nc1cnc2ccccn2c1=O)c1ccc(Cl)cc1Cl do in these assays?
MEKK2 WT-MEK5: 107; MEKK3 PB1 HTS: 110; FID counter: 3; MEKK2 mut-MEK5: 0; dFosB act-1: 19*; dFosB act-2: 5

How did O=c1[nH]c(Cn2nnc(-c3ccccc3)n2)nc2scc(-c3ccccc3)c12 do in these assays?
MEKK2 WT-MEK5: 96; MEKK3 PB1 HTS: 97; FID counter: -7; MEKK2 mut-MEK5: -3; dFosB act-1: 34*; dFosB act-2: 0

What do the screens show for `C=C(C)CN(CC)c1ccc(N2C(=O)CCCC2=O)cc1[N+](=O)[O-]`?
MEKK2 WT-MEK5: 97; MEKK3 PB1 HTS: 97; FID counter: -12; MEKK2 mut-MEK5: 2; dFosB act-1: -7

How did NC(=O)NC(=O)COC(=O)c1sc2ccccc2c1Cl do in these assays?
MEKK2 WT-MEK5: 90; MEKK3 PB1 HTS: 90; FID counter: 0; MEKK2 mut-MEK5: -21; dFosB act-1: 43*; dFosB act-2: 7

How did Cc1ccc(C(=O)NC(=S)Nc2ccc3[nH]c(=O)[nH]c3c2)c(C)c1 do in these assays?
MEKK2 WT-MEK5: 100; MEKK3 PB1 HTS: 100; FID counter: -3; MEKK2 mut-MEK5: -4; dFosB act-1: 28*; dFosB act-2: 7

How did Cc1cc(C)cc(OCC(=O)OCC(=O)c2ccc3c(c2)NC(=O)CO3)c1 do in these assays?
MEKK2 WT-MEK5: 102; MEKK3 PB1 HTS: 100; FID counter: -7; MEKK2 mut-MEK5: 3; dFosB act-1: 6

What do the screens show for `O=c1[nH]c2cc3c(cc2cc1C(c1nnnn1Cc1ccccc1)N1CCN2CCCC2C1)OCCO3` (configuration not stated)?
MEKK2 WT-MEK5: 103; MEKK3 PB1 HTS: 103; FID counter: 14; MEKK2 mut-MEK5: 6; dFosB act-1: 22*; dFosB act-2: -12

How did CC1(c2ccc3c(c2)OCCCO3)NC(=O)N(CC(=O)NCCc2ccccc2)C1=O (configuration not stated) do in these assays?
dFosB act-1: -10

What do the screens show for `O=C(Nc1c(-c2ccccc2)nc2ncccn12)c1cc2ccccc2oc1=O`?
MEKK2 WT-MEK5: 101; MEKK3 PB1 HTS: 113; FID counter: -5; MEKK2 mut-MEK5: -3; dFosB act-1: 38*; dFosB act-2: 1

Results for CNCCCCOc1ccccc1Cc1ccccc1 ?
MEKK2 WT-MEK5: 125; MEKK3 PB1 HTS: 104; FID counter: 16; MEKK2 mut-MEK5: 6

What do the screens show for `CCOc1ccc(-n2nnnc2SCC(=O)Nc2ccc(NC(C)=O)cc2)cc1`?
MEKK2 WT-MEK5: 103; MEKK3 PB1 HTS: 104; FID counter: -24; MEKK2 mut-MEK5: 4; dFosB act-1: 19*; dFosB act-2: 4
